What all share (test): NCI-60 one-dose screen, 48 h (100 = growth as untreated, 0 = no growth, -100 = all killed)
For assay [1], the system named is SR leukemia. The following applies: 10 µM unless noted.
For assay [2], the system named is RPMI-8226 leukemia. The following applies: 10 µM unless noted.
The test system of assay [3] is OVCAR-8 ovarian. The conditions noted are these: 10 µM unless noted.
In assay [4] the test system is OVCAR-5 ovarian. The following applies: 10 µM unless noted.
The test system of assay [5] is OVCAR-4 ovarian. The following applies: 10 µM unless noted.
Assay [6] relates to SK-OV-3 ovarian. The conditions noted are these: 10 µM unless noted.
Assay [7] concerns IGROV1 ovarian. The following applies: 10 µM unless noted.
The subject of assay [8] is OVCAR-3 ovarian. The following applies: 10 µM unless noted.
Assay [9] has as its system HS 578T breast. The following applies: 10 µM.
Assay [10] deals with NCI/ADR-RES ovarian. The following applies: 10 µM unless noted.
In assay [11] the test system is T-47D breast. The following applies: 10 µM unless noted.
Assay [12] relates to BT-549 breast. The following applies: 10 µM unless noted.
Assay [13] concerns MDA-MB-435 melanoma. The following applies: 10 µM unless noted.
In assay [14] the test system is SW-620 colon. The conditions noted are these: 10 µM unless noted.
For assay [15], the system named is MCF7 breast. The following applies: 10 µM unless noted.
Assay [16] has as its system HCT-116 colon. The conditions noted are these: 10 µM unless noted.
In assay [17] the test system is HCC-2998 colon. The conditions noted are these: 10 µM unless noted.
Assay [18] has as its system KM12 colon. The following applies: 10 µM unless noted.

The panel holds about 83,000 compounds, 20% with a hit somewhere; the sample as a whole holds those more often.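 Assay: single dose, 48 h. Readout: percent growth (0 = no net growth; negative = cell death). Active: <10.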 Unmarked numbers belong to inactive results. Activity calls are given as the source filed them.

As for `CCOc1cccc(/C=N/NC(=O)c2ccc(Nc3ccnc(C(F)(F)F)c3)cc2)c1O`, the growth in [1] is 68.7%; in [2], -23.6% (active); in assay [3], 24.7%; in assay [4] it was 13.9%; in assay [5], 31.3%; in assay [6], 10.9%. The growth in assay [7] was -9.15% (active); in [8] it was 24.6%; in [9], 11.3%; in assay [10], 49.3%; in [11], 3.07% (active); in [12], 14.6%. Besides, the growth in [13] is 40.2%; in assay [14], 32.1%; in assay [15] it was -1.78% (active); in assay [16], 7.55% (active); in assay [17] it was 35.3%; in assay [18] it was 24.8%.
Turning to `Cc1cc2nc3c(=O)[nH]c(=O)nc-3n(CC=O)c2cc1C`, the growth in assay [1] was 129%; in assay [2], 140%; in [3] it was 121%; in [4], 96.2%; in assay [5] it was 100%; in [6] it was 106%. The growth is 88.7% in [7]; 106% in [8]; 101% in assay [9]; 111% in [10]; 100% in [11]; 113% in assay [12]. Besides, the growth in [13] was 92.2%; in assay [14] it was 99.9%; in [15], 99%; in assay [16], 106%; in assay [17] it was 111%; in [18], 107%.
For `Cc1cc(C)c2c(n1)sc1c(Nc3ccc(O)cc3)ncnc12`, the growth was 13.4% in assay [1]; 39% in assay [2]; 10.8% in assay [3]; 55.4% in assay [4]; 90.6% in [5]; 30.5% in assay [6]. Besides, the growth is 68.2% in [7]; 55.3% in [8]; 82.5% in [9]; 19.1% in assay [10]; 39.6% in assay [11]; 50.6% in assay [12]. Further, the growth in assay [13] was 36.6%; in assay [14], 45.6%; in assay [15] it was 20.3%; in assay [16], 29.2%; in assay [17] it was 63.3%; in assay [18] it was 50.3%.
Turning to `C#CCNC(=S)N/N=C(\C)c1ccccn1`, the growth in assay [1] is 3.06% (active); in assay [2], 12.9%; in assay [3], 12.4%; in assay [4], 35.1%; in assay [5], 29.1%; in assay [6], 30.8%. For the same molecule, the growth in assay [7] is 5.45% (active); in [8], 16.6%; in [9], 70.2%; in assay [10] it was 8.45% (active); in assay [11], 24.1%; in [12], -2.53% (active). The growth in assay [13] was 33.1%; in assay [14] it was 34.3%; in assay [15], 4.54% (active); in [16], 1.22% (active); in assay [17], 35.1%; in assay [18], 23.5%.
Consider `CCCCNCC(O)c1cc2c(Cl)cc(Cl)cc2c2cc(C(F)(F)F)ccc12` (centres undefined), for which the growth was -68% (active) in [1]; -38.8% (active) in assay [2]; -56% (active) in [3]; -81.2% (active) in assay [4]; -89.7% (active) in assay [5]; -22.8% (active) in assay [6]. Further, the growth in assay [7] is -65.2% (active); in assay [8], -91.1% (active); in assay [9] it was -51.6% (active); in [10], -64% (active); in assay [11], -74.6% (active); in assay [12], 11.9%. Further, the growth was -52.7% (active) in assay [13], -68.2% (active) in assay [14] and -89.4% (active) in assay [18].
In the case of `N#CC1=C(N)Oc2nc[nH]c(=O)c2C1c1cccs1` (centres undefined), the growth in [1] is 92%; in assay [2] it was 100%; in [3], 98.3%; in assay [4] it was 100%; in assay [5], 90.9%; in assay [6] it was 105%. The growth is 111% in assay [7]; 108% in assay [8]; 112% in [9]; 113% in assay [10]; 95.2% in assay [11]; 103% in assay [12]. The growth was 101% in assay [13]; 102% in assay [14]; 97.1% in assay [15]; 106% in [16]; 108% in assay [18].
`COc1c(B(O)O)cccc1-c1nc2ccc3[nH]ncc3c2c2c1CCCC2`: the growth in assay [1] is 13.9%; in assay [2], 7.44% (active); in assay [3], 17%; in [4] it was 29.5%; in [5], 74.2%; in assay [6], 6.76% (active). In addition, the growth was 13.8% in [7]; 19.3% in assay [8]; 14.6% in [9]; 50.7% in assay [10]; 39.2% in assay [11]; 7.15% (active) in assay [12]. Moreover, the growth is 38.4% in [13], 8.47% (active) in assay [14], 6% (active) in assay [16] and 53.3% in assay [17].
With `O=c1cc(N2CCOCC2)oc2c(-c3ccc4c(c3)OCCO4)csc12`, the growth was 13.9% in assay [1]; -0.399% (active) in [2]; 13.8% in assay [3]; 18.1% in [4]; 11.5% in assay [5]; -17.3% (active) in assay [6]. In addition, the growth in assay [7] was -9.54% (active); in [8], 19.1%; in [9] it was -7.53% (active); in assay [10], 16.5%; in [11], -15% (active); in [12], 5.39% (active). The growth was 14.7% in assay [13]; 37.6% in [14]; 14.4% in [16]; 33.2% in assay [17]; 31.7% in assay [18].
As for `O=C(Nc1ccc(OS(=O)(=O)c2ccc(F)cc2)cc1)C12CC3CC(CC(C3)C1)C2`, the growth in [1] was 36.3%; in assay [2], 12.3%; in assay [3], 72.4%; in assay [4], 100%; in [5] it was 54.4%; in assay [6], 74.9%. Moreover, the growth in [7] was 90.2%; in [8], 78.2%; in assay [9] it was 75.8%; in [10], 60.2%; in [11] it was 31.3%; in [12], 71.9%. The growth is 82.9% in assay [13]; 34% in assay [15]; 33.7% in assay [16]; 40.6% in [17]; 37.3% in assay [18].

(Values after PubChem BioAssay (NCI).)
